Measured values published in PubChem BioAssay (NCI).
This is part of a sample that, as a whole, favours compounds with a hit. Of some 79,000 tested, about 15% had one in any assay. Active and inactive are the calls of the source. Rule as the data show it: active = growth inhibition above about 70%; inactive = the rest.

Assay: NCI Yeast Anticancer Drug Screen. Data for the mlh1 rad18 strain (AID 175)
Settings: S. cerevisiae mlh1 rad18 strain growth inhibition; at 50.0 µM; active compounds read high
How it was run: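 Compound-treated yeast growth, normalised to vehicle controls. Strain bears defined DNA repair mutations.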

Row | Compound | growth inhibition
1 | C1=NC2c3ccccc3Cc3cccc1c32 (centres undefined) | 94.3% (active)
2 | COc1ccc2c(c1)CN([C@@H](C)[C@H]1CC[C@H]3[C@@H]4CC[C@H]5C[C@@H](O)CC[C@]5(C)[C@H]4CC[C@]13C)CO2 | 98.4% (active)
3 | Cc1c(N)nc(C(CC(N)=O)NCC(N)C(N)=O)nc1C(=O)NC(C(=O)NC(C)C(O)C(C)C(=O)NC(C(=O)NCCc1nc(-c2nc(C(=O)NCCCNCCCc3ccccn3)cs2)cs1)C(C)O)C(OC1OC(CO)C(O)C(O)C1OC1OC(CO)C(O)C(OC(N)=O)C1O)c1cnc[nH]1 (centres undefined) | 92% (active)
4 | COc1cc2c(cc1O)-c1c(cnn1-c1ccccc1)CCC2 | 97.6% (active)
5 | CN(C)CC(CN(C)C)C(=O)c1ccc(Oc2ccc(Cl)cc2)cc1 | 6.95% (inactive)
6 | N#CCCN(CCC#N)Cc1c(O)c(O)c(CN(CCC#N)CCC#N)c2ccccc12 | 59% (inactive)
7 | Cc1cc2c(c([N+](=O)[O-])c1C)C(=O)C(Br)=C(N)C2=O | 98% (active)
8 | O=C(O)CSC(=S)N1CCCC1 | -15.8% (inactive)
9 | CNC1=C2NC(=O)/C(C)=C\C=C\C(C)C(O)C(C)C(O)C(C)C(OC(C)=O)C(C)C(OC)/C=C/OC3(C)Oc4c(C)c(O)c(c(c4C3=O)C1=O)C2=O (centres undefined) | 56.5% (inactive)
10 | O=c1c(Cl)nsnc1Cl | 99.4% (active)
11 | CC(NC(=O)OCc1ccccc1)C(=O)NNc1ccccc1Cl (centres undefined) | 97.5% (active)
12 | O=C(OCc1ccccc1CN1CCOCC1)c1cccc(Br)c1 | 6.65% (inactive)
13 | OC(COc1ccc(Cl)cc1)COc1ccc(Cl)cc1 | 99.3% (active)
14 | Cc1c(-c2ccc(C(=N)N)cc2)oc(-c2ccc(C(=N)N)cc2)c1C | 84.5% (active)
15 | COC(=O)[C@@]12OC[C@]34[C@H]([C@@H](O)[C@@H]1O)[C@@]1(C)CC(=O)C(O)=C(C)[C@@H]1C[C@H]3OC(=O)[C@H](OC(=O)C(Cc1ccccc1)NC(=O)OC(C)(C)C)[C@@H]24 (some centres undefined) | -65.6% (inactive)
16 | CCCCCCCCCCCCCCCC(=O)NCC[N+](C)(CC)CC | 29.5% (inactive)
17 | Oc1ccc(CCCCCc2ccc(O)cc2)cc1 | 99.5% (active)
18 | NN(Cc1ccccc1)c1ccccc1 | 88.6% (active)
19 | CCOC(=O)c1[nH]cc(C)c1-c1ccc2c(-c3ccccc3)nc3ccccc3n12 | 69% (inactive)
20 | COC(=O)c1cn(NS(=O)(=O)c2ccc(OC)cc2)cc1C(=O)OC | 20.9% (inactive)

Row | Compound | growth inhibition
21 | CN(C)c1cc2c(cc1[N+](=O)[O-])-c1ccccc1C2O (centres undefined) | 86.6% (active)
22 | CN(C)CCOc1cc2c(c3ccccc13)-c1ccccc1C2O (centres undefined) | 72.8% (active)
23 | BrC(Br)([P+](c1ccccc1)(c1ccccc1)c1ccccc1)[P+](c1ccccc1)(c1ccccc1)c1ccccc1 | 78.2% (active)
24 | CCOCCNc1ncnc2c1cnn2C | 39% (inactive)
25 | C[C@H](CCC1=NCCN1)[C@H]1CC[C@H]2[C@@H]3CC[C@@H]4C[C@H](O)CC[C@]4(C)[C@H]3C[C@H](O)[C@]12C | 91% (active)
26 | CCOC(=O)C1=C(c2ccccc2)N(C)c2ccccc2S1 | 67.2% (inactive)
27 | C(=P(c1ccccc1)(c1ccccc1)c1ccccc1)[P+](c1ccccc1)(c1ccccc1)c1ccccc1.[Br][Cu][Br] | 99.3% (active)
28 | COc1ccc(N(C)Sc2ccccc2)cc1 | 71.3% (active)
29 | COc1ccc(Cc2c(-c3ccc(C)cc3)n[nH]c(=O)c2C2C(=O)N(c3ccccc3)N=C2c2ccccc2)cc1 (centres undefined) | 96% (active)
30 | N#CSC#CCCC#CSC#N | 88.9% (active)
31 | c1ccc2c(c1)OCC(CNCCNCC1COc3ccccc3O1)O2 (centres undefined) | 67.2% (inactive)
32 | CC(C)(C)OC(=O)N[C@H]1CC2(C=C(Cl)C(=O)C(Cl)=C2)OC1=O | 81% (active)
33 | c1ccc([P+](c2ccccc2)(c2ccccc2)C2CCCC2)cc1 | 98.5% (active)
34 | COc1ccc2nc(-c3ccc(Cl)cc3)[nH]c2c1 | 60.3% (inactive)
35 | CC[C@H](CC[C@@H](C)C1CC[C@H]2[C@@H]3CCC4=CC(=O)CC[C@]4(C)[C@H]3CC[C@]12C)C(C)C (some centres undefined) | 36% (inactive)
36 | CCOC(=O)N/N=C/c1ccc(N(C)CCC#N)cc1 | -3.6% (inactive)
37 | CC(Br)C(=O)c1ccc2cc(Cl)c3ccccc3c2c1 (centres undefined) | 39.1% (inactive)
38 | Cc1ccc(-n2cc(-c3ccc(Cl)cc3)c3c(NN)ncnc32)cc1 | 76.6% (active)
39 | O=C1c2ccccc2C(=O)c2c1ccc(C(=O)O)c2-c1ccc2ccccc2c1 | 97.2% (active)
